Data on 89 molecules can be found in PubChem BioAssay AID652105 (National Center for Advancing Translational Sciences (NCATS), 2013).

Among all 330,000 compounds or so, about 4,100 (1.2%) were called active. Not shown: some 2% with an inconclusive outcome. For the sample, actives were picked, then their nearest neighbours and some compounds at random. A number with no mark means an inactive call. How the source made its calls: active means max response of -50% or lower; inconclusive means between -30% and -50%; inactive means -30% or higher.
On the % scale 0 is the no-effect control and ±100 the full control effect.

The target in this assay is Phosphatidylinositol 5-phosphate 4-kinase type-2 alpha (Homo sapiens) (UniProt P48426). Briefly: qHTS for Inhibitors of phosphatidylinositol 5-phosphate 4-kinase (PI5P4K). Further: value at the top dose of about 77 µM. The note with it: PI5P4Kalpha enzyme, ADP-Glo luminescence, 60 min; stronger effect = lower value. An outline of the steps: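 Controls without substrate or without enzyme flank wells where PI5P4Kalpha converts substrate using 5 microM ATP (final). Incubation lasts 60 minutes at room temperature; ADP formed is read by ADP-Glo luminescence.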
Chain of Phosphatidylinositol 5-phosphate 4-kinase type-2 alpha (Homo sapiens) (P48426 whole entry, looked up): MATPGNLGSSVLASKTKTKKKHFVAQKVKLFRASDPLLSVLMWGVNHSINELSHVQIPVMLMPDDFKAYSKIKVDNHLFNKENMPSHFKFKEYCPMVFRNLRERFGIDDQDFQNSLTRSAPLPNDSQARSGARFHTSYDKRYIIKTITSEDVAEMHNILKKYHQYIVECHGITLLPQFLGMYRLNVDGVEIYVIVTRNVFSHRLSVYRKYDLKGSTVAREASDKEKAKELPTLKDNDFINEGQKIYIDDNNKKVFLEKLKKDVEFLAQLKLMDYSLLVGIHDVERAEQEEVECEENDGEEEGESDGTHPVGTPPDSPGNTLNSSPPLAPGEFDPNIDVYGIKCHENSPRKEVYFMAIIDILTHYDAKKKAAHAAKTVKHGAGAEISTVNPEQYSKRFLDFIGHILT
`O=C(NN=Cc1ccc(N2CCOCC2)cc1)c1cc2ccccc2cc1O`: the max response was -58.2% (active). Then `Cc1nn(CC(=O)Nc2ccc3c(c2)OCO3)c(C)c1[N+](=O)[O-]`, with 1.6%; and `Cc1cccnc1C(NC(=O)C1CCN(Cc2ccc(Cl)c(Cl)c2)CC1)c1ccc(Cl)cc1` (centres undefined), with 13.1%; and `CCNC(=O)C1(C)CCCN(Cc2noc(-c3ccccc3OC)n2)C1` (centres undefined), with -0.357%. Consider `C1=C(N2CCOCC2)/C(=C/c2nc3ccccc3[nH]2)CC1`, for which the max response was -77.5% (active). In the case of `Oc1[nH]c2ccccc2c1N=Nc1c(F)c(F)c(F)c(F)c1F`, the max response was 1.14%. For `CCCCCCCCN1C(=O)[C@H](CC(=O)NCc2cccc3ccccc23)C[C@@]2(C(=O)OC)CCCCC=C12`, the max response is 22.3%. For the molecule `Cc1cccc(C)c1NC(=O)C(c1ccc(C(F)(F)F)cc1)n1c(=O)c(-c2ccco2)nc2ccccc21` (centres undefined), the max response was -54% (active). For the molecule `CC(=O)c1nn(-c2ccccc2)c(=Nc2ccccc2)cc1C`, the max response was -0.302%. On to `COc1cc(Cn2c3ccc(NC(=O)CC(C)c4ccccc4)cc3c(=O)n2C)ccc1F` (centres undefined), for which the max response was 2.27%. With `Cc1ccc(S(=O)(=O)N2CCN(CC(=O)N/N=C/c3cc([N+](=O)[O-])ccc3Cl)CC2)cc1`, the max response was 4.76%.

Consider `COc1ccc(NC(=O)C2Cc3c(-c4ccc(Cl)cc4)ccnc3O2)cc1` (centres undefined), for which the max response is -2.22%. Next, `CSc1ncnc2c1ncn2CCCNCC(C)c1ccccc1` (centres undefined): -2.55%; `CC1=C(C(=O)N(C(C)C)C(C)C)CC(CC(=O)NCC2CCCCC2)C(=O)N1Cc1ccccc1` (centres undefined): -7.86%. For `O=C(CSc1nc2ccccc2c(=O)[nH]1)Nc1nc(-c2ccc(Br)cc2)cs1`, the max response is 2.06%. Next, `O=C(c1cc(-c2ccco2)nc2ccccc12)N(Cc1nnc(-c2ccc(Cl)cc2)o1)C1CC1`: -72.6% (active). On to `Cc1ccc([C@H]2C[C@H](O)[C@@H](n3cc(COC(=O)c4ccccc4)nn3)CN2CC2CCCCC2)cc1`, for which the max response was 19.2%. For `Cc1cccc(N2CCN(c3ccc(NC(=O)/C=C\C(=O)O)cc3)CC2)c1`, the max response was -9.89%. In the case of `CCC(=O)NC(=Nc1nc2ccccc2s1)NC(=O)CC`, the max response is 10.4%. As to `NC1=CC(=O)C(=O)c2cccnc21`, the max response was -50.3% (active). As to `O=C(COc1ccccc1Cl)Nc1ccc(C(=O)c2ccc(C(=O)O)cc2)cc1`, the max response is -70.5% (active). Turning to `COCCNc1nc(Nc2ccccc2Cl)c2sc(-c3ccccc3)cc2n1`, the max response is -2.99%. Regarding `CCOC(=O)c1ccc(COC(=O)c2cc(=O)[nH]c3ccccc23)o1`, the max response was 0.0752%. `CCOc1ccc2[nH]c(C(=O)N/N=C/c3cccc(OC)c3OC)cc2c1`: the max response was 8.06%. With `CCOC(=O)c1c(NC(=S)NC(=O)/C=C/c2cccs2)sc(C)c1C`, the max response was -4.36%.

With `NC(Cc1ccc(F)cc1)c1csc(Nc2nncc3ccccc23)n1` (centres undefined), the max response is -1.97%.

For the molecule `O=C(/C=C/c1c(Cl)cccc1Cl)NCc1ccccc1`, the max response is 3.82%. Regarding `O=C(CSc1nnc(SCc2ccc(F)cc2)s1)Nc1ccc(C(=O)O)cc1`, the max response was -51.9% (active).

As to `CCOc1ccc(CCN2C(=O)c3cccnc3C2=O)cc1OCC`, the max response was -0.64%. Consider `O=C1c2ccccc2S(=O)(=O)c2cc(N3CCN(c4ccccn4)CC3)ccc21`, for which the max response is 1.24%.

As to `CCC(C(=O)Nc1c(C)cccc1C)n1c(-c2cc(C)cs2)nc2ccccc21` (centres undefined), the max response was 0.0253%.

`COc1cc(/C=N/NC(=O)c2ccc(N3CCCC3=O)cc2)ccc1O`: the max response was 0.256%. Turning to `O=C(c1ncn2c1c(=O)[nH]c1ccccc12)N1CCc2ccccc2C1`, the max response is -1.33%.

Consider `CC(=O)c1cccc(-c2cnc3c(NC=O)cc(-c4ccccc4Oc4ccccc4)cn23)c1`, for which the max response was -13%. For the molecule `O=C(O)c1ccccc1N=N/C(=N/Nc1cc(S(=O)(=O)O)ccc1O)c1ccccc1`, the max response was -101% (active).

`Cc1cc(NC(=O)COc2ccc([N+](=O)[O-])cc2)no1`: the max response is -7.69%.

Take `Cc1ccc(C(=O)O)cc1-c1ccc(/C=C2\SC(=O)N(CC(=O)Nc3ccc4c(c3)OCO4)C2=O)o1`: the max response was -59.9% (active). Next, `S=c1[nH]nc(COc2ccccc2)n1-c1ccccc1`: 2.36%; `CCCCOCCCNC(=O)C[C@@H]1C[C@@]2(C(=O)OC)CCCCC=C2N(CCC2=CCCCC2)C1=O`: 17.9%; `CN(Cc1cn(Cc2ccc(C(F)(F)F)cc2)nn1)C1CN(Cc2cn(Cc3ccc(C(F)(F)F)cc3)nn2)S(=O)(=O)C1` (centres undefined): 11.5%.

Turning to `O=C(Nc1ccccc1)C1CCN(C(=O)c2ccc(Br)cc2)CC1`, the max response was -5.42%. With `O=C(NCC(=O)N1CCCC(C(F)(F)F)C1)c1ccccc1F` (centres undefined), the max response was 3.2%.

For the molecule `O=C(NC1CCCC1)C1c2ccccc2OCC(=O)N1Cc1ccccc1` (centres undefined), the max response was -0.138%.

Regarding `Oc1[nH]c2ccc(Br)cc2c1N=Nc1nn[nH]n1`, the max response is -58.4% (active). Next, `CC(=O)Nc1cc(-c2ccccc2N(C)C)cn2c(-c3ccc(F)c(Cl)c3)cnc12`: -1.56%; `O=C(NCc1cccnc1)c1cc(C2CCCN(C(=O)CCCc3ccccc3)C2)on1` (centres undefined): 1.02%; `CCOC(=O)C1=CC[C@@H](c2ccncc2)N(S(=O)(=O)c2ccc(C)cc2)C1`: -0.549%.

`Cc1sc2nc(CSCC(=O)NC3CCCCC3)[nH]c(=O)c2c1C`: the max response is -13.2%. On to `COC(=O)[C@@]12C[C@@H](CC(=O)N3CCC(c4ccccc4)CC3)C(=O)N(Cc3ccccc3)C1=CCC(C)(C)C2`, for which the max response was 3.29%. `C#CCOCCOCCOCCNc1nc(N2CCN(C(=O)[C@H](C(C)C)n3cc(CCO)nn3)CC2)nc(N2CCN(C(=O)[C@H]([C@@H](C)CC)n3cc(CCCN=C(N)N)nn3)CC2)n1`: the max response was -3.39%. Next, `Cc1ccc2c(CN3CCN(S(=O)(=O)c4ccccc4C(F)(F)F)CC3)cc(=O)oc2c1`: -4.51%; `O=C(CNC(=O)c1ccc(Br)o1)Nc1ccccc1`: -2.2%; `C=CCNC(=O)CSc1nc2sc(C)c(C)c2c(=O)[nH]1`: -2.42%. Next, `COc1ccc(CNC(=O)c2ccc(-c3cccnc3)c3ccoc23)cc1OC`: 0.62%; `O=C(OCc1ccccc1)N1CCC2CC1c1ccc(-c3ccc4c(c3)OCO4)cc12` (centres undefined): 14.4%.

On to `CN(C)C(=O)c1cccc(-c2cnc3c(NC=O)cc(-c4ccc(C(=O)N5CCOCC5)cc4)cn23)c1`, for which the max response is -13.4%.

Regarding `CCCCC[C@H](C)N1C[C@@H](COCc2ccccc2)Oc2cc(N3CC[C@@H](N(C)C)C3)ccc2S1(=O)=O`, the max response is 27.1%.

With `CC1(C(=O)NS(=O)(=O)c2cccc(F)c2)CCN1C(=O)Cc1ccc(Cl)cc1Cl` (centres undefined), the max response is -3.09%.

As for `O[C@H]1C[C@H](c2ccc(Cl)cc2)N(Cc2cccs2)C[C@@H]1n1cc(C2CC2)nn1`, the max response is 16.1%. On to `COc1ccc(CCCc2nnc(SCc3nc4ccccc4c(=O)[nH]3)n2C)cc1`, for which the max response was -92.1% (active). `COc1ccc(C(=O)Nc2ccccc2C(=O)N/N=C/c2ccc(O)c(OC)c2)cc1`: the max response is -50.7% (active). Next, `COc1ccc(/C=C(\C#N)C(=O)OCC(=O)N(C)C2CCS(=O)(=O)C2)cc1` (centres undefined): 4.63%; `COc1ccc(S(=O)(=O)N(C)C[C@H]2OCc3cnnn3CCCC(=O)N([C@H](C)CO)C[C@H]2C)cc1`: 3.6%. In the case of `Nn1c(SCC(=O)Nc2nccs2)nnc1-c1ccco1`, the max response is -11.2%. `CNc1cnc(-c2cc(OC)c(OC)c(OC)c2)cn1`: the max response was 1.71%.

For `COc1ccc(Br)cc1/C=N/Nc1ccc(S(=O)(=O)Nc2ccccc2C(=O)O)cc1[N+](=O)[O-]`, the max response was -15.6%. Turning to `CC(=O)c1cccc(-c2cnc3c(NC=O)cc(-c4ccc(N(C)C)cc4)cn23)c1`, the max response was -17.5%.

`Cc1ccc(Nc2nnc(SCC(=O)c3cc4ccccc4o3)s2)cc1C`: the max response is -55.9% (active).

In the case of `CC(C)C1Cc2[nH][nH]c(=O)c2C(c2ccc(Cl)cc2)O1` (centres undefined), the max response is -8.68%.

As for `COc1cc(/C=N/NC(=O)c2cc(C)n(-c3ccc(F)cc3)c2C)cc(OC)c1O`, the max response was -10.7%. Then `COc1ccc(CN2C[C@H]3CON(C)[C@H]3C[C@H]2c2ccc(-c3cccc(F)c3)cc2)cc1`, with 18.3%; and `CCC(C)Cn1c(O)cc2nn(-c3nc4ccccc4s3)c(=O)c-2c1C` (centres undefined), with -79.1% (active). As for `COc1ccc(-c2cc(=O)c3c(O)cc(O[C@@H]4O[C@H](CO[C@@H]5O[C@@H](C)[C@H](O)[C@@H](O)[C@H]5O)[C@@H](O)[C@H](O)[C@H]4O)cc3o2)cc1O`, the max response was 0.0751%. Turning to `COCCN1C(=O)N[C@@H](c2ccccc2)C(C(=O)OC)=C1C`, the max response is 3.31%.

For `C=CCC[C@@H](CCCCC)OC(=O)/C=C/[C@@H](O)[C@H](O)C[C@H](O)CC=C`, the max response is 17.3%.

Regarding `CC(=O)Nc1ccc(S(=O)(=O)Oc2ccc(/C=N/N=C3/NC(=O)C(CC(=O)O)S3)cc2)cc1` (centres undefined), the max response was -65% (active).

For `CC(=O)Nc1cc(-c2ccccc2F)cn2c(-c3cccc(C(F)(F)F)c3)cnc12`, the max response is -3.13%. Then `COC(=O)/C=C\C(=O)Nc1cccc([N+](=O)[O-])c1`, with -26.6%; and `CC1(C)OC(=O)C2=C(C[C@@H](C3CCCCC3)O[C@@H]2c2ccc(Cl)cc2)O1`, with 10.9%.

As to `COC(=O)[C@@]12C[C@@H](CC(=O)NCCCCc3ccccc3)C(=O)N(Cc3ccccc3)C1=CCC(C)(C)C2`, the max response was 14.2%.

As to `O=[N+]([O-])c1ccc(CN2CC(N3CCC(c4ccccc4)CC3)CS2(=O)=O)cc1` (centres undefined), the max response was 5.16%.

In the case of `CCOc1ccc2nc(N(CCN(C)C)C(=O)c3ccc4ccccc4c3)sc2c1`, the max response is -3.3%. Then `Cc1cccc(C(=O)OCC(=O)Nc2sc3c(c2C#N)CCC3)c1`, with -29.9%; and `CCOC(=O)C1=CCC(c2ccc(F)cc2)N(S(=O)(=O)c2ccc(C)cc2)C1` (centres undefined), with 8.18%.

As for `O=C1CCCC(O)=C1N=Nc1ccc2ncsc2c1`, the max response is -66.1% (active). Take `O=C(O)c1cc([N+](=O)[O-])c(Nc2cccc3ccccc23)c([N+](=O)[O-])c1`: the max response was -64.5% (active). Turning to `Nc1ncnc2c1ncn2[C@@H]1O[C@H](C(=O)N2CCCN(Cc3ccccc3F)CC2)[C@@H](O)[C@H]1O`, the max response is 1.03%. Take `Cc1cc2nc(-c3ccc(F)cc3)c(Cc3ccsc3)n2c(C)c1Br`: the max response was 7.62%. Then `COc1ccc(C(C)(O)c2nc(-c3cc(F)cc(F)c3)cs2)cc1` (centres undefined), with 30.3%.
